PubChem BioAssay (EPA / NIEHS)
Records with an inconclusive call do not appear. Calls of active or inactive are those of the source. How the source made its calls: active means hit-call score of the fitted dose curve at least 0.9, where 1 is the maximum; inconclusive means response in the unintended direction; inactive means score below 0.9.

What was measured:
[1] = biological target: rat Glutamate, MK-801 Agonist Site (GluNMDA_MK801), Grin1 (gene 24408) (UniProt P35439); assay: NVS_LGIC_rGluNMDA_MK801_Agonist: NovaScreen (NVS) Ligand-Gated Ion Channel Assay for rat Glutamate, MK-801 Agonist Site (GluNMDA_MK801) (AID 2283340)
Outline: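 Radioligand binding at MK-801 site in rat forebrain membranes, 1.5 h incubation, filter-based scintillation counting. Initially 25 uM in duplicate; actives then run in concentration-response up to 50 uM, fitted for gain of signal versus DMSO.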

[2] = test system: guinea pig Histamine Receptor (H2), gene 100729734; assay: NVS_GPCR_gH2: NovaScreen (NVS) G Protein-Coupled Receptor Assay for guinea pig Histamine Receptor (H2) (AID 2283342)
Outline: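 Radioligand displacement on guinea pig striatal membranes, 1 h after dosing, filter-based scintillation counting; loss of signal versus DMSO. Single-point screen at 25 uM in duplicate, then concentration-response up to 50 uM.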

[3] = biological target: bovine Estrogen Receptor (ER), ESR1 (gene 407238) (UniProt P49884); assay: NVS_NR_bER: NovaScreen (NVS) Nuclear Receptor Binding Assay for bovine Estrogen Receptor (ER) (AID 2283345);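 further: actives lower the bound radioligand count which means they displace the ER ligand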
Chain of bovine Estrogen Receptor (ER), ESR1 (gene 407238) (P49884 whole entry, looked up): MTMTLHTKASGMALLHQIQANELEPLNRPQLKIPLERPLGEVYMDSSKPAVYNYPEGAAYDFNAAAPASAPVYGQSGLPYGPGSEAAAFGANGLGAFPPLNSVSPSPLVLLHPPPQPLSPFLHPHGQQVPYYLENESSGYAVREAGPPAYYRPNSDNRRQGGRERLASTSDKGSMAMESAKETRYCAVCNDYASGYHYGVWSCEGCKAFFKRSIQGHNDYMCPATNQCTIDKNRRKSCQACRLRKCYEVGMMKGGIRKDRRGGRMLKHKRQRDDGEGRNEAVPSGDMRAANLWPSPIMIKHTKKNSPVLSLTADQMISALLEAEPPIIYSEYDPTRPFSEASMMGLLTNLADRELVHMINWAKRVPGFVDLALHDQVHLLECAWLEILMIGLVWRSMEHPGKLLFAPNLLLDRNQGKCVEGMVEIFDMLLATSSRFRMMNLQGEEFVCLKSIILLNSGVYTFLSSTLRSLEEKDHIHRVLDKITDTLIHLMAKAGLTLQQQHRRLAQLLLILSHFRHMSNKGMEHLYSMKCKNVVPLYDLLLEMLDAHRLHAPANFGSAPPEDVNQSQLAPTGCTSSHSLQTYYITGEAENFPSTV
Outline: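 Bovine uterine membranes; tritiated or iodinated radioligand; competitive displacement; 18 h; scintillation read; DMSO negative control; 25 uM duplicates, then concentration series for actives.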

[4] = biological target: chimpanzee Androgen Receptor (AR), AR (gene 747460) (UniProt O97775); assay: NVS_NR_cAR: NovaScreen (NVS) Nuclear Receptor Binding Assay for chimpanzee Androgen Receptor (AR) (AID 2283346);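 further: radioligand displacement from AR measured by scintillation counting in a cell-free assay; a loss of bound radioligand signal versus DMSO counts as binding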
Outline: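 Cell-free competition binding with insect-cell (Sf9/Sf21) extracted chimpanzee AR; scintillation signal from lysate at 72 h. Screened in duplicate at 25 uM, then concentration-response for actives; fitting relative to DMSO.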

[5] = biological target: Estrogen receptor (Homo sapiens) (UniProt P03372); assay: NVS_NR_hER: NovaScreen (NVS) Nuclear Receptor Binding Assay for human Estrogen Receptor (ER) (AID 2283348)
Chain of Estrogen receptor (Homo sapiens) (P03372 whole entry, looked up, the tested form may be a part): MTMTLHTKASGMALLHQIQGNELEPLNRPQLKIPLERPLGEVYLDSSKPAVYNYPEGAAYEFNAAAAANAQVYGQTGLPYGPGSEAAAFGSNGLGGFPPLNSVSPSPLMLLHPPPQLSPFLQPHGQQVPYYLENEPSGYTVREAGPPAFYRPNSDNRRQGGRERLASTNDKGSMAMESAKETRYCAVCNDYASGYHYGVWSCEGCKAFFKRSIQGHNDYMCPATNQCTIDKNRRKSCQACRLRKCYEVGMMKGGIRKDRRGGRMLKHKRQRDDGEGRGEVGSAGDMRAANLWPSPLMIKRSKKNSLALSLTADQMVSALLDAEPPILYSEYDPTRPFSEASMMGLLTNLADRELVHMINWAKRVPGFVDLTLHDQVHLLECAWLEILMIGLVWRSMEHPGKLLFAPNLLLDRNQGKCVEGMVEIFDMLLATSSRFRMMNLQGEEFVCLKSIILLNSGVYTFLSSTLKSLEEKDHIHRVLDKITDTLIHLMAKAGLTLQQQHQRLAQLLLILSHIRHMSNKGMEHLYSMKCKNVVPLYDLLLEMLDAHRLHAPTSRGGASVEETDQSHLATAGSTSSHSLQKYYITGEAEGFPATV
Outline: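 Scintillation signal from bound radioligand was measured 18 hours after chemical addition to cell-free MCF7 protein extracts, with DMSO as baseline. Activity was scored as signal loss; compounds ran first at 25 uM in duplicate.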

[6] = biological target: Estrogen receptor (Homo sapiens) (UniProt P03372); assay: OT_ER_ERaERa_0480: Odyssey Thera (OT) 8-hour HEK293T Protein-Complementation Assay for Estrogen Receptor-alpha/-alpha Homodimer (AID 2283351);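 further: rise in fluorescence from reassembled reporter fragments on ERα LBD homodimer in nucleus or whole cell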
Outline: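 HEK293T cells stably expressing the human ERα ligand-binding domain (aa 310-547) as a homodimer PCA were dosed with compound for 8 h. Gain of fluorescence intensity versus DMSO vehicle was read by laser scanning cytometry.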

[7] = biological target: T1, Estrogen receptor (Homo sapiens) + Estrogen receptor beta (Homo sapiens) (UniProt P03372+Q92731); assay: OT_ER_ERaERb_0480: Odyssey Thera (OT) 8-hour HEK293T Protein-Complementation Assay for Estrogen Receptor-alpha/-beta Heterodimer (AID 2283352)
T1 sequence (P03372 whole entry, looked up): as the sequence (P03372 whole entry, looked up, the tested form may be a part) above
T1 sequence (Q92731 whole entry, looked up): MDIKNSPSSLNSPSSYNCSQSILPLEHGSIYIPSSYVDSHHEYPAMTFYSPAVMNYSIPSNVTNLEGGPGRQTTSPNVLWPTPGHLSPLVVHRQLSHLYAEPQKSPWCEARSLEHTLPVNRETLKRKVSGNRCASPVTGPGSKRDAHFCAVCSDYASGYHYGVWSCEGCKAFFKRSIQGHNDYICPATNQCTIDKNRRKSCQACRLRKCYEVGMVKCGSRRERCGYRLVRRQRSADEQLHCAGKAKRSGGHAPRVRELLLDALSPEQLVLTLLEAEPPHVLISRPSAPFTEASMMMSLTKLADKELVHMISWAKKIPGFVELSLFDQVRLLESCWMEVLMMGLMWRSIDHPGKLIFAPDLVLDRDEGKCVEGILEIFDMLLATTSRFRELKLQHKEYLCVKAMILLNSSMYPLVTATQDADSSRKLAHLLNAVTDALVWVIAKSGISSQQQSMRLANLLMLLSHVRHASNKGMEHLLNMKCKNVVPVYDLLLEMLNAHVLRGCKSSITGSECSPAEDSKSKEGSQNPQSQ
Outline: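 Compound added to HEK293T cells carrying split-reporter-tagged ER-alpha and ER-beta LBDs, incubated 8 hours, then imaged by laser scanning cytometer. Signal rise in nucleus, or nucleus and cytoplasm, over vehicle was fitted in the positive direction.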

[8] = biological target: T1, Estrogen receptor (Homo sapiens) + Estrogen receptor beta (Homo sapiens); assay: OT_ER_ERaERb_1440: Odyssey Thera (OT) 24-hour HEK293T Protein-Complementation Assay for Estrogen Receptor-alpha/-beta Homodimer (AID 2283356);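 further: heteromer of ER alpha and ER beta binding domains; hits raise reporter fluorescence and both agonists and antagonists give an increase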
Outline: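 Stable HEK293T PCA line, ERα LBD 310-547 + ERβ LBD 263-489 fused to reporter fragments; 24 h treatment; fluorescence read by laser scanning cytometry; positive fitting direction relative to DMSO.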

PGR (gene 5241) = PGR (gene 5241) (UniProt P06401); assay: NVS_NR_hPR: NovaScreen (NVS) Nuclear Receptor Binding Assay for human Progestron Receptor (PR) (AID 2283360);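 further: active means loss of bound radioligand signal versus DMSO baseline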
Chain of PGR (gene 5241) (P06401 whole entry, looked up): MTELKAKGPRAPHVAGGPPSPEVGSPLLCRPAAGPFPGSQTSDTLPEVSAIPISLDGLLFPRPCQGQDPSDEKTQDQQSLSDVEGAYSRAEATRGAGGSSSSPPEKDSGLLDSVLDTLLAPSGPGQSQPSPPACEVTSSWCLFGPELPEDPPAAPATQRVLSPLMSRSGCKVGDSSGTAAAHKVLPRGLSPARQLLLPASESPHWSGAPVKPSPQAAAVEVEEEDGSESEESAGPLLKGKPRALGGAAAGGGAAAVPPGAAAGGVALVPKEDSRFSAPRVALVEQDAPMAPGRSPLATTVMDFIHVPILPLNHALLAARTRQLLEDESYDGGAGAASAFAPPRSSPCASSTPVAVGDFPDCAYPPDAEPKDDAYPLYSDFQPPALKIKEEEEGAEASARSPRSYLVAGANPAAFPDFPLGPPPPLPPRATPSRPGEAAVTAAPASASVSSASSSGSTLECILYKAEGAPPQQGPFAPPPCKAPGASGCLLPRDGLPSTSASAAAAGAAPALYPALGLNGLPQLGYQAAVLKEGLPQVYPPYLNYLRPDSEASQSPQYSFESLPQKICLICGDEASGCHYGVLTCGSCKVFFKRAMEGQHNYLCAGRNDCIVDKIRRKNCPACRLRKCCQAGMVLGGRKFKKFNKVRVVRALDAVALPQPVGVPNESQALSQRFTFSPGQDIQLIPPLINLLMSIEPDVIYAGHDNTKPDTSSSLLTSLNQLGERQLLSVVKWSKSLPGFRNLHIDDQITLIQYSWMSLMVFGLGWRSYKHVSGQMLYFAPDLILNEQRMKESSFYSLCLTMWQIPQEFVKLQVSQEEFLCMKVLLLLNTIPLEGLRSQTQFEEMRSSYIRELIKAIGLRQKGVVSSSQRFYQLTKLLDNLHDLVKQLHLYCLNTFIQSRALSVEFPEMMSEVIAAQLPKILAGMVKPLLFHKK
Outline: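 Competitive displacement of a labelled radioligand from T47D-derived receptor protein is measured in a cell-free format. Initial testing uses 25 uM in duplicate, with positive and negative controls on every plate.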

[9] = biological target: Estrogen receptor (Homo sapiens) (UniProt P03372); assay: OT_ER_ERaERa_1440: Odyssey Thera (OT) 24-hour HEK293T Protein-Complementation Assay for Estrogen Receptor-alpha/-alpha Homodimer (AID 2283349);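 further: hits raise fluorescence above DMSO for agonists and antagonists alike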
Outline: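 Protein-fragment complementation between two human ERα ligand-binding domains (aa 310-547) in stably transfected HEK293T cells was monitored after 24 h treatment, using fluorescence intensity relative to vehicle controls.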

[10] = biological target: bovine Gamma-Aminobutyric Acid Type A Receptor Agonist (GABAR Agonist), GABRA1 (gene 780973) (UniProt P08219); assay: NVS_LGIC_bGABAR_Agonist: NovaScreen (NVS) Ligand-Gated Ion Channel Assay for bovine Gamma-Aminobutyric Acid Type A Receptor Agonist (GABAR Agonist) (AID 2283338)
Outline: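 Radioligand binding to bovine cerebellar membranes in agonist format, read by filter-based scintillation counting after 1 h. Primary screen in duplicate at 25 uM, with actives followed in concentration series. Gain of signal versus DMSO.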

[11] = biological target: human Constitutive Androstane Receptor (CAR), NR1I3 (gene 9970) (UniProt Q14994); assay: NVS_NR_hCAR_Antagonist: NovaScreen (NVS) Nuclear Receptor Binding Assay for human Constitutive Androstane Receptor Antagonism (CAR) (AID 2283344)
Outline: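 Cell-free TR-FRET binding read 1 h after dosing, antagonist mode; loss of signal versus DMSO baseline. Primary screen in duplicate at a single 25 uM; actives retested in concentration series.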

[12] = biological target: Androgen Receptor/SRC-1 Co-activator, AR (gene 367) (UniProt P10275); assay: OT_AR_ARSRC1_0480: Odyssey Thera (OT) 8-hour HEK293T Protein-Complementation Assay for Androgen Receptor/SRC-1 Co-activator (AID 2283354);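 further: hits raise the complementation signal above DMSO so AC50 marks enhancers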
Outline: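 Measures AR/SRC-1 binding by Venus YFP fragment complementation in HEK293T stable lines at 8 h post-dose. Imaging quantifies the 488nm nucleus/cytoplasm ratio in ≥400 cells; DMSO defines baseline.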

[13] = biological target: Estrogen receptor beta (Homo sapiens) (UniProt Q92731); assay: OT_ER_ERbERb_0480: Odyssey Thera (OT) 8-hour HEK293T Protein-Complementation Assay for Estrogen Receptor-beta/-beta Homodimer (AID 2283357);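 further: active means signal gain over DMSO baseline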
Chain of Estrogen receptor beta (Homo sapiens) (Q92731 whole entry, looked up, the tested form may be a part): as the sequence (Q92731 whole entry, looked up) above
Outline: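 Cells (HEK293T, stable ER-beta LBD PCA pair) are treated 8 hours, fixed and Draq5-stained; signal is fluorescence intensity increase relative to vehicle, fitted in the gain direction.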

[14] = biological target: Retinoic acid receptor alpha (Homo sapiens) (UniProt P10276); assay: NVS_NR_hRAR_Antagonist: NovaScreen (NVS) Nuclear Receptor Binding Assay for human Retinoic Acid Alpha Receptor Antagonism (RAR) (AID 2283358)
Chain of Retinoic acid receptor alpha (Homo sapiens) (P10276 whole entry, looked up): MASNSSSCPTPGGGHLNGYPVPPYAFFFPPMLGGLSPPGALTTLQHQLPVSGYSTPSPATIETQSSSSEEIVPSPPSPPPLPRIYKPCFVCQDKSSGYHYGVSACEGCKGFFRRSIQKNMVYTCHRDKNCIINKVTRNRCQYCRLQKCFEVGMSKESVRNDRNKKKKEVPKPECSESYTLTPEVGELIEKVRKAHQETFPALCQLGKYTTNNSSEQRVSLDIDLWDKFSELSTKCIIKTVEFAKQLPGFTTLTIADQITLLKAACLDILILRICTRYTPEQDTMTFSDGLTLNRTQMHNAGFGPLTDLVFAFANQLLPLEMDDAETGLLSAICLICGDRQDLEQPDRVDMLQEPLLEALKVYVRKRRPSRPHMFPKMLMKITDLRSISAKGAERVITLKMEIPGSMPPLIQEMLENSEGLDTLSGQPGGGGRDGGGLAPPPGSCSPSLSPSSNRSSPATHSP
Outline: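 TR-FRET, cell-free, antagonist format; 2 h incubation after dosing; DMSO = baseline; signal loss fitted; 25 uM duplicate primary, then conc. series.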

[15] = biological target: human Peroxisome Proliferator-activated Receptor alpha (PPARa), PPARA (gene 5465) (UniProt Q07869); assay: NVS_NR_hPPARa: NovaScreen (NVS) Nuclear Receptor Binding Assay for human Peroxisome Proliferator-activated Receptor alpha (PPARa) (AID 2283359);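 further: activity means loss of TR-FRET signal versus DMSO baseline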
Chain of human Peroxisome Proliferator-activated Receptor alpha (PPARa), PPARA (gene 5465) (Q07869 whole entry, looked up): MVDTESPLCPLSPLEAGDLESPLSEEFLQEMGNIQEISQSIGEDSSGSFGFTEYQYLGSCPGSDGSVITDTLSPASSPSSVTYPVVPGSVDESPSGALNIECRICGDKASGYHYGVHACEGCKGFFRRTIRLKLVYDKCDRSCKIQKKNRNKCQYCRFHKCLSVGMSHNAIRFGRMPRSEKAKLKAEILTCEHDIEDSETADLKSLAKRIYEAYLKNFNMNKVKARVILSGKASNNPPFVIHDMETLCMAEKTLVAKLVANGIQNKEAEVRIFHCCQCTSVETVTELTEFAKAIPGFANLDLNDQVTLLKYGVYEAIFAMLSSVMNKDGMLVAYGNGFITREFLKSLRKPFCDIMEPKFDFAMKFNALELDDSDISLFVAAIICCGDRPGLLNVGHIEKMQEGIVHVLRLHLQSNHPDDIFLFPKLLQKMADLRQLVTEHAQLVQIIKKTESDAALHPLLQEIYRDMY
Outline: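 Chemicals were first screened in duplicate at 25 uM, and active ones were retested across concentration series. Binding was monitored by TR-FRET one hour after dosing, with decreased signal against DMSO counted as activity.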

[16] = biological target: Retinoic acid receptor alpha (Homo sapiens) (UniProt P10276); assay: NVS_NR_hRARa_Agonist: NovaScreen (NVS) Nuclear Receptor Binding Assay for human Retinoic Acid Alpha Receptor Agonism (RAR) (AID 2283361)
Outline: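 Readout is time-resolved fluorescence resonance energy transfer after a 2 h exposure of cell-free extracted receptor protein. Initial testing used 25 uM in duplicate, with concentration-response follow-up for active chemicals.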

Measured: AC50

c1ccc(C(O[C@@H]2CCCN(CCc3ccc4c(c3)OCO4)C2)c2ccccc2)cc1
inactive: [1] | [3] | [4] | [5] | [6] | PGR (gene 5241)
active: [2] 0.337 µM | [7] 31.5 µM | [8] 62.5 µM

OCCNCCO
active: [9] 11.9 µM
inactive: [6]

CC(=O)c1ccccc1
inactive: [10] | [9] | [6]

CCCCC(CC)C(=O)OCCOCCOCCOC(=O)C(CC)CCCC (centres undefined)
inactive: [11] | [3] | [5] | [9] | [6] | [7] | [12] | [8]

C[C@]12C=CC(=O)C=C1CC[C@H]1[C@@H]3C[C@@H](O)[C@](O)(C(=O)CO)[C@@]3(C)C[C@H](O)[C@@]12F
inactive: [3] | [6] | PGR (gene 5241)
active: [4] 32.6 µM | [5] 38.3 µM

CCN(CC)C(=S)SSC(=S)N(CC)CC
inactive: [5] | [9] | [6] | [7]
active: [12] 23.9 µM | [8] 12 µM

CCCCOC(=O)c1ccccc1
inactive: [9] | [6] | [12]

Cc1ccc(S(=O)(=O)NC(=O)NN2CCCCCC2)cc1
inactive: [9] | [6] | [7] | [8]

OC[C@H]1O[C@@](CO)(O[C@H]2O[C@H](CO)[C@@H](O)[C@H](O)[C@H]2O)[C@@H](O)[C@@H]1O
inactive: [9] | [6] | [8] | PGR (gene 5241)

CC(C)CC(C)O (centres undefined)
inactive: [9] | [6] | [7] | [8]

NC(N)=O
inactive: [6] | [7] | [8]

OCCOCCOCCO
inactive: [9] | [6] | [7] | [12] | [8] | [13]

c1ccc2ncccc2c1
inactive: [6]

NC(=O)N(O)[C@@H]1COc2cc(OCc3ccccc3)ccc21
inactive: [6] | [7] | [8]

CCCCCCCC/C=C\CCCCCCCC(=O)OC[C@@H](O)[C@H]1OC[C@H](O)[C@H]1O
inactive: [9] | [6] | [7] | [8] | [14]
active: [15] 0.845 µM

O=S(=O)(O)c1ccc(N=Nc2c(O)ccc3cc(S(=O)(=O)O)ccc23)cc1
inactive: [6] | PGR (gene 5241)

O=C(O)[C@H](O)[C@@H](O)C(=O)O
inactive: [9] | [6] | [7] | [8] | PGR (gene 5241)

O=S1(=O)CCCO1
inactive: [6] | [7] | [8]

COCc1nnc(-c2ccc[n+]([O-])c2)n1-c1c(Cl)c(Cl)cc2[nH]c(=O)c(=O)[nH]c12
inactive: [6] | [7] | [12] | [8]

O=C(NO)C1(NS(=O)(=O)c2ccc(Oc3ccc(F)cc3)cc2)CCOCC1
inactive: [9] | [6] | [8]
active: PGR (gene 5241) 6.3 µM

CC[C@H](C)C(=O)O[C@H]1C[C@H](O)C=C2C=C[C@H](C)[C@H](CC[C@@H](O)C[C@@H](O)CC(=O)O)[C@H]21
inactive: [6] | [7] | [8] | [13]

CCCOc1ccc(S(=O)(=O)N2CCN(CC)CC2)cc1-c1nc2c(CC)n(Cc3ccccn3)nc2c(=O)[nH]1
inactive: [9] | [6] | [7] | [8] | [13] | PGR (gene 5241)

OCc1ccccc1
inactive: [6] | [7] | [8] | [13] | PGR (gene 5241)

CC(C)CCCCCCOC(=O)C1CCCCC1C(=O)OCCCCCCC(C)C (centres undefined)
inactive: [6] | [7] | [8]

CNC(C)=O
inactive: [6] | [7] | [8]

CCCc1ccccc1
inactive: [6] | [7] | PGR (gene 5241)

OC(CCl)CCl
active: [15] 40.2 µM
inactive: [9] | [6] | [7] | [8]

CCCCN1C(=O)[C@@H]([C@H](O)C2CCCCC2)NC(=O)C12CCN(Cc1ccc(Oc3ccc(C(=O)O)cc3)cc1)CC2
inactive: [9] | [6] | [7] | [8] | [15]

CCOc1ccc2[nH]cc(C(=O)NCc3ccccc3)c(=O)c2n1
inactive: [6] | [7] | [8]

CCCCCCCCCCCCCCO
inactive: [6] | [7] | [8] | [15]

c1ccc2cc3ccccc3cc2c1
inactive: [6] | [7] | [8]

C=CN1CCCC1=O
inactive: [6]

Cn1c(=O)c2[nH]cnc2n(C)c1=O
inactive: [9] | [6]

C[C@@H](Oc1ccc(CNC(=O)c2cccnc2Oc2ccc3c(c2)OCO3)c(F)c1)C(=O)O
inactive: [6] | [7] | [8] | PGR (gene 5241)

CC(C)c1nnc2ccc(-c3ocnc3-c3cc(F)ccc3F)cn12
inactive: [6] | [7] | [8]

COc1cc2c(c(OC)c1OC)-c1ccc(OC)c(=O)cc1[C@@H](NC(C)=O)CC2
inactive: [9] | [6] | [7] | [12] | [8]

CCCCCCCCN(C)C
inactive: [6] | [16]

NC(=O)NN=Cc1ccc([N+](=O)[O-])o1
inactive: [6] | [7] | [8]

CCCCCOC(C)=O
inactive: [6]

O=C(O)CO
inactive: [6] | [8]

O=C(O)c1cccc(C(=O)O)c1
inactive: [9] | [6]
